Screening results as filed in PubChem.
S2 tox: Viability Counterscreen for Primary qHTS for Inhibitors of ATXN expression. S2 cells (HEK-293 line with an ATXN2-luciferase reporter) viability, CellTiter-Fluor protease fluorescence, 24 h. Potency, µM (doses to about 56.7 µM), actives largely listed as cytotoxic. 0.49% of 400,000 active; also: nearly all actives have a fitted effect of over 40% in size
TGFb inhibitor: qHTS for Inhibitors of TGF-b; HepG2 CAGA-GFP TGF-b/SMAD3 reporter, GFP fluorescence, 18 h; TGF-beta stimulated, 500 pg/mL final; Potency, µM (highest dose often 46.1 µM), for the others: top-dose activity, negative = inhibition, hits mostly inhibitors; 1.2% of 410,000 active; also: % is scaled to controls: 0 for no effect and ±100 for the full control effect; nearly all actives have a fitted effect of over 65% in size
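Inhibition of TGF-beta-driven CAGA-GFP reporter expression in HEPG2 cells is measured by cellular GFP fluorescence after 18 h stimulation with 500 pg/mL recombinant TGF-beta in 1% FBS medium at 37 degrees C.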
HepG2 tox-1: qHTS for Inhibitors of TGF-b: Cytotox Counterscreen. HepG2 CAGA-GFP viability, ATP luminescence, 18 h. Potency, µM (doses to about 46.1 µM), for the others: at the highest dose activity change, negative = cytotoxicity, usual class: cytotoxic. 0.76% of 410,000 active. AID 588856, 2011
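CellTiter-Glo luminescence gave cytotoxicity after 18 hours at 37 degrees C. The cells were HepG2 CAGA-GFP in 1% FBS DMEM, stimulated with 500 pg/mL TGF-beta after compound addition. %Activity was normalised to no-cell wells (complete cell-killing) and DMSO (no toxicity), and curves were fitted and classified.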
ATXN2 expr inh: Primary qHTS for Inhibitors of ATXN expression; HEK-293 ATXN2-luciferase reporter, luminescence, 24 h; Potency, µM (highest dose often 57 µM), for inactives: top-dose activity change, negative = inhibition, actives largely listed as inhibitors; 0.72% of 360,000 active; AID 1745845, 2022; also: % is scaled to controls: 0 for no effect and ±100 for the full control effect; nearly all actives have a fitted effect of over 55% in size
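ATXN2-luciferase reporter cells (luciferase flanked by upstream and downstream ATXN2 gene portions) were treated 24 h at 37 °C with compounds at up to 57 uM. SteadyGlo luminescence gave expression; GF-AFC fluorescence gave viability.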
TGFb confirm: qHTS for Inhibitors of TGF-b: Confirmation of Cherry Picks; shares compounds with TGFb inhibitor; HepG2 CAGA-GFP TGF-b reporter, GFP fluorescence, 18 h; cells stimulated with TGF-beta, 500 pg/mL; Potency, µM (titrated, usually from 46.1 µM), for the others: top-dose activity, negative = inhibition, hits mostly inhibitors; 63% of 1,600 active; AID 720534, 2013; also: % is scaled to controls: 0 for no effect and ±100 for the full control effect; nearly all actives have a fitted effect of over 65% in size
HepG2 tox-2: qHTS for Inhibitors of TGF-b: Cytotox Counterscreen for Cherry Picks; shares compounds with TGFb inhibitor; HepG2 CAGA-GFP viability, ATP luminescence, 18 h; cells stimulated with TGF-beta, 500 pg/mL; Potency, µM (doses to about 46.1 µM), for the others: at the highest dose activity, negative = cytotoxicity, usual class: inhibitors; 27% of 1,600 active; also: % is scaled to controls: 0 for no effect and ±100 for the full control effect; nearly all actives have a fitted effect of over 70% in size
CCL64 TGFb inh: qHTS for Inhibitors of TGF-b: CCL64 Cells Orthogonal Assay for Cherry Picks; shares compounds with TGFb inhibitor; CCL64 CAGA-GFP reporter, TGF-b stimulated, GFP fluorescence, 18 h; Potency, µM (top dose mostly 46.1 µM), inactives show at the highest dose activity, negative = inhibition, hits mostly inhibitors; 41% of 1,600 active; AID 720536, 2013; also: nearly all actives have a fitted effect of over 65% in size
TGFb COP inh: qHTS for Inhibitors of TGF-b: Hit Validation in HepG2 Cells using COP promoter. shares compounds with TGFb inhibitor. HepG2 COP-GFP TGF-b reporter, GFP fluorescence, 18 h; cells stimulated by added recombinant TGF-beta. Potency, µM (top dose mostly 46.1 µM), for inactives: at the top dose activity, negative = inhibition, usual class: inhibitors. 3% of 1,600 active; also: nearly all actives have a fitted effect of over 70% in size
* = called active by the depositor; [ ] = another dose, or the depositor's remark. Rows were chosen to be rich in hits. Some 2.3% of all compounds tested hit in one or more screens of this group. Calls follow the shape of the dose curve; as a rule, active = well fitted curve in the direction sought with a large enough effect; inconclusive = small, poorly fitted or top-dose-only effect, or another doubt; inactive = no such curve, though single readings can be large; an effect the other way counts as inactive or inconclusive. Potency is read from the fitted curve at half-maximal effect.

For COc1ccc(N2CCN(c3ncnc4scc(-c5ccc(F)cc5)c34)CC2)cc1 the results were S2 tox inactive, TGFb inhibitor inconclusive, HepG2 tox-1 14% and ATXN2 expr inh -18%.
COc1ccc(Cc2c(-c3cccc(Br)c3)nc3ccc(Br)cn23)c(C)c1 was read as S2 tox inactive, TGFb inhibitor inconclusive, HepG2 tox-1 -26%, ATXN2 expr inh 36%, TGFb confirm inconclusive, HepG2 tox-2 inconclusive, CCL64 TGFb inh inconclusive and TGFb COP inh -3%.
For O=C(Cc1cccc(NC(=O)C2CCCN(C(=O)C3CCCCC3)C2)c1)Nc1cccc(C(=O)N2CCCC2)c1 (stereo not drawn) the results were S2 tox inactive, TGFb inhibitor inconclusive, HepG2 tox-1 -16%, ATXN2 expr inh -13%, TGFb confirm inconclusive, HepG2 tox-2 -8%, CCL64 TGFb inh -24% and TGFb COP inh -5%.
OCC1OC(n2ccc3c(NO)ncnc32)C(O)C1O (stereo not drawn) was read as S2 tox inconclusive, TGFb inhibitor 0.28µM*, HepG2 tox-1 0.5µM*, ATXN2 expr inh inconclusive, TGFb confirm 1.2µM*, HepG2 tox-2 0.58µM*, CCL64 TGFb inh 1.3µM* and TGFb COP inh 40%.
Screening COC(=O)N/N=C/c1cn(CCOc2ccccc2)c2ccccc12 returned S2 tox inconclusive, TGFb inhibitor inconclusive, HepG2 tox-1 -6%, ATXN2 expr inh 17%, TGFb confirm 7.3µM*, HepG2 tox-2 3.3µM*, CCL64 TGFb inh -5% and TGFb COP inh 19%.
Cc1ccsc1/C=N/NC(=O)c1cc(-c2ccncc2)nc2ccccc12 was read as S2 tox inactive, TGFb inhibitor inconclusive, HepG2 tox-1 -14%, ATXN2 expr inh -8%, TGFb confirm -71%, HepG2 tox-2 -27%, CCL64 TGFb inh 6.5µM* and TGFb COP inh -16%.
For CC(C)(C)C(=O)N1CCN(c2ccc(NC(=O)c3ccc([N+](=O)[O-])o3)cc2)CC1 the results were S2 tox inconclusive, TGFb inhibitor 7.1µM*, HepG2 tox-1 -58%, ATXN2 expr inh 3%, TGFb confirm 7.3µM*, HepG2 tox-2 10µM*, CCL64 TGFb inh inconclusive and TGFb COP inh 13%.
For Cc1ccccc1C(C(=O)NC1CCCC1)N(C(=O)Cn1cnc2ccccc21)c1cccc(F)c1 (stereo not drawn) the results were ATXN2 expr inh -6%.
Screening N=c1c2c(-c3ccccc3)c(-c3ccccc3)n(Cc3ccco3)c2ncn1CCN1CCOCC1 returned S2 tox inconclusive, TGFb inhibitor inconclusive, HepG2 tox-1 -53% and ATXN2 expr inh inconclusive.
Cc1nc(C2CCCCC2)c(-c2ccc(S(N)(=O)=O)c(F)c2)o1 was read as S2 tox inactive and ATXN2 expr inh 25%.
For C[C@@H]1C[C@@H](CC(=O)NCC2Cc3cccc(-c4ccncc4)c3O2)NC(=S)N1 (stereo partly drawn) the results were S2 tox inactive.
CNC(=O)[C@@H]1C[C@H](Sc2nc3ccccc3[nH]2)CN1Cc1ccccc1C(F)(F)F was read as S2 tox inactive.
Screening c1ccc(CNCCCn2cnc3c(OCc4ccccc4)ncnc32)cc1 returned S2 tox inactive, TGFb inhibitor 17%, HepG2 tox-1 -8% and ATXN2 expr inh -6%.
`Cc1cc(CNC(=O)c2ccc3nc(Cc4ccccc4F)oc3c2)nn1C` gave S2 tox inactive, TGFb inhibitor -11%, HepG2 tox-1 0% and ATXN2 expr inh 57%.
For O=C(NC(Nc1nc2ccc([N+](=O)[O-])cc2s1)(C(F)(F)F)C(F)(F)F)c1ccccc1Cl the results were S2 tox inconclusive, TGFb inhibitor 0.45µM*, HepG2 tox-1 -55%, ATXN2 expr inh inconclusive, TGFb confirm 0.92µM*, HepG2 tox-2 1µM*, CCL64 TGFb inh 1.5µM* and TGFb COP inh 82%.
For Cc1ncc2c(c1CNS(=O)(=O)N(C)C)CCN(C(=O)c1c(F)cccc1F)C2 the results were S2 tox inactive.
Screening CCCCN(C(=O)c1cccc2c(=O)c(C)c(-c3ccccc3)oc12)c1ccccc1 returned S2 tox inactive, TGFb inhibitor 14µM*, HepG2 tox-1 -9%, ATXN2 expr inh inconclusive, TGFb confirm 10µM*, HepG2 tox-2 inconclusive, CCL64 TGFb inh inconclusive and TGFb COP inh 41%.
For CC(=O)c1ccc(NS(=O)(=O)c2ccc(-c3cnc(C4CC4)o3)cc2)cc1 the results were S2 tox inactive, TGFb inhibitor -19%, HepG2 tox-1 -20% and ATXN2 expr inh -12%.
`CS(=O)(=O)N1CCN(c2ccc(NC(=O)c3ccc([N+](=O)[O-])o3)cc2)CC1` gave S2 tox inconclusive, TGFb inhibitor 4µM*, HepG2 tox-1 5.6µM*, TGFb confirm 2.9µM*, HepG2 tox-2 15µM*, CCL64 TGFb inh inconclusive and TGFb COP inh -29%.
For OCCCn1c(CCCNc2nc(-c3cccc(Br)c3)cs2)nc2cc(Cl)c(N3CCCCC3)cc21 the results were S2 tox inconclusive, TGFb inhibitor 10µM*, HepG2 tox-1 -8%, ATXN2 expr inh 0%, TGFb confirm 13µM*, HepG2 tox-2 -23%, CCL64 TGFb inh inconclusive and TGFb COP inh 37%.
COc1ccc(C(=O)On2c(-c3ccc(Br)cc3)nc3ccccc3c2=O)cc1 was read as S2 tox inconclusive, TGFb inhibitor 13µM*, HepG2 tox-1 -18%, ATXN2 expr inh inconclusive, TGFb confirm 12µM*, HepG2 tox-2 21µM*, CCL64 TGFb inh 21µM* and TGFb COP inh 12%.
O=C(Nc1ccc2nc3n(c(=O)c2c1)CCCCC3)c1c(F)ccc([N+](=O)[O-])c1F was read as TGFb inhibitor 5µM*, HepG2 tox-1 11µM*, ATXN2 expr inh 7.1µM*, TGFb confirm 2.6µM*, HepG2 tox-2 2.6µM*, CCL64 TGFb inh 4.1µM* and TGFb COP inh 8.2µM*.
`CCNC(=O)c1c(NC(=O)c2nc(SC)ncc2Cl)sc2c1CCCC2` gave TGFb inhibitor -5% and HepG2 tox-1 -6%.
